LmPK inh: inhibitors of Leishmania mexicana pyruvate kinase. Q27686. purified LmPK, Kinase-Glo ATP luminescence, 1 h. Potency, µM (titrated, usually from 57.5 µM), inactives show at the top dose activity change, negative = inhibition, usual class: inhibitors. 290,000 tested, 0.37% active; note: potency is the fitted concentration of half-maximal effect; % is set by controls: 0 for no effect and ±100 for the full control effect
Target sequence (Q27686 whole entry, looked up): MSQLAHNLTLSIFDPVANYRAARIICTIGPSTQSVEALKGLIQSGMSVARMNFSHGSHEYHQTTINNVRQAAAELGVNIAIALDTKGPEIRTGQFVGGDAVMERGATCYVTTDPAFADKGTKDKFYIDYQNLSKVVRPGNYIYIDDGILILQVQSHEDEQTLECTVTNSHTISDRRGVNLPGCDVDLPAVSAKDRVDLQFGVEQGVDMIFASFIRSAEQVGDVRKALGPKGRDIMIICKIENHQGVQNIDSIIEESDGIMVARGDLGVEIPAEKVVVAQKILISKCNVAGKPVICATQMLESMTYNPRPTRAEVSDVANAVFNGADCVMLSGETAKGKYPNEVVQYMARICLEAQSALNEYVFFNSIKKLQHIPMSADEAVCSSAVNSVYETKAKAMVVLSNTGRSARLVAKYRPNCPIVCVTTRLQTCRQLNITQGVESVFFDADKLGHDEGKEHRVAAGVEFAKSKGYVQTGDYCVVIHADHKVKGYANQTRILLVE
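In 50 mM imidazole pH 7.2 with 7 mM MgCl2, LmPK (0.1 nM) turned over PEP (0.5 mM) and ADP (0.1 mM) for 1 h at room temperature. Luciferase read-out of ATP.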
RE007 growth inh: less growth of the S. pombe RE007 Vpr strain. S. pombe RE007 Vpr strain, BacTiter-Glo ATP luminescence, 24 h. Potency, µM (doses to about 92.2 µM), for inactives: top-dose activity change, negative = less growth, usual class: inhibitors. 360,000 tested, 0.21% active. AID 651644; active = well fitted falling curve with a large enough effect; inconclusive = small, poorly fitted or top-dose-only effect; inactive = no such curve, though single readings can be large or run the other way; note: potency is the fitted concentration of half-maximal effect; % is set by controls: 0 for no effect and ±100 for the full control effect; nearly all actives have a fitted effect of over 50% in size
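Fission yeast RE007 carrying one integrated HIV-1 vpr copy, seeded at OD 0.01 in PMG+AL medium with 23 nL pinned compound. Grown 24 h at 30 degrees; viability read by BacTiter-Glo luminescence after 5 min.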
NS1 function inh: inhibitors of influenza NS1 protein function. Potency, µM (doses to about 46.1 µM), inactives show top-dose activity, positive = more growth. 270,000 tested, 0.4% active; calls by dose curve; note: potency is the fitted concentration of half-maximal effect; actives are rising curves; nearly all actives have a fitted effect of over 50% in size
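In this qHTS, NS1 from influenza A is expressed in budding yeast, where it slows growth. Cells are switched from glucose to 2% galactose medium (pH 6.0, -URA), treated with compound, and growth recovery is read at OD600.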
TbPYK inhibitor: blocks Trypanosoma brucei pyruvate kinase. TbPYK enzyme, Kinase-Glo Plus ATP luminescence, 45 min. Q57TT1. 410,000 tested, 0.12% active. Potency, µM (doses to about 76.8 µM), for inactives: at the top dose activity, negative = inhibition, hits mostly inhibitors; note: potency is the fitted concentration of half-maximal effect; % is set by controls: 0 for no effect and ±100 for the full control effect; nearly all actives have a fitted effect of over 50% in size
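In this concentration-response screen, enzyme-free wells defined baseline while DMSO plates tracked drift. Each reaction combined TbPYK, substrate, compound and 130 uM ADP for 45 min at room temperature. Kinase-Glo Plus luminescence gave the signal.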
LmPK confirm: Inhibits Leishmania mexicana pyruvate kinase, confirmation; 150 tested, 40% active; shares compounds with LmPK inh; Potency, µM (highest dose often 57.5 µM), inactives show at the top dose activity change, negative = inhibition, hits mostly inhibitors; purified LmPK, Kinase-Glo ATP luminescence, 1 h;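 active = compounds giving a full or partial concentration-response curve, as inhibitors or activators; inconclusive = weak, top-dose-only or unclear curve responses; inactive = no response at any tested dose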
An asterisk follows results filed as active; [ ] = dose if it differs, or a comment. This is a sample that favours compounds with a hit; in the whole collection about 0.77% have one here. Unless noted, calls come from the whole dose curve; as a rule, active = well fitted curve in the direction sought with a large enough effect; inconclusive = small, poorly fitted or top-dose-only effect, or another doubt; inactive = no such curve, though single readings can be large; an effect the other way counts as inactive or inconclusive.

Screening Cc1ccc(N2C(=O)CCSC23C(=O)N(Cc2ccccc2)c2ccccc23)cc1 (stereo not drawn) returned TbPYK inhibitor 1.2%[15.4 µM].
Screening N#Cc1c(-c2ccco2)c2c([nH]c1=S)CCCC2 returned LmPK inh 3.2%, RE007 growth inh 7.7%, NS1 function inh inconclusive and TbPYK inhibitor 17.8µM*.
O=c1c2ccccc2sn1-c1nccs1 was read as LmPK inh 0.3%, RE007 growth inh 0.3% and TbPYK inhibitor 5.62µM*.
For COc1cccc(-c2cn3nc4c(nc3n2)CCCC4)c1 the results were LmPK inh 11.2µM*, RE007 growth inh inconclusive, NS1 function inh -11.3% and TbPYK inhibitor inconclusive.
CCCOc1ccc(N2C(=O)CC(NCc3ccc(S(N)(=O)=O)cc3)C2=O)cc1 (stereo not drawn) was read as LmPK inh 10.9%, RE007 growth inh -3.4%, NS1 function inh 4.9% and TbPYK inhibitor 1.7%.
For CN(C)CCC(C#N)(c1ccccc1)c1ccccc1 the results were NS1 function inh -5.9%.
Screening C[C@H]1C2C=C[C@H]1[C@@H](C(=O)O)[C@@H]2c1c2ccc(=O)c(O)c-2oc2c(O)c(O)ccc12 returned NS1 function inh 5.0%.
`O=C(C(=O)N1CCC(Cc2ccccc2)CC1)c1ccccc1Br` gave RE007 growth inh -6.4%.
`CCOC(=O)c1c(O)[nH]c(=O)c(CC)c1C` gave NS1 function inh 0.0%.
Screening Nc1ccccc1C(=O)/C=C/c1ccc2c(c1)OCO2 returned LmPK inh 14.1µM*, RE007 growth inh inconclusive, NS1 function inh -5.9% and TbPYK inhibitor 2.4%.
O=C(O)c1cccc(-n2sc3ccccc3c2=O)c1 was read as RE007 growth inh 1.4% and TbPYK inhibitor inconclusive.
Screening N=C1[C@@H](O)[C@]2(I)c3ccccc3N3C(=N)[C@H](O)[C@@H]4c5ccccc5N1[C@@H]4[C@@H]32 returned NS1 function inh -0.1%.
CCOc1ccc(-c2ccc(SC)nn2)cc1 was read as LmPK inh 5.01µM*, RE007 growth inh inconclusive and TbPYK inhibitor inconclusive.
Cc1cc(O)c(C(C)C)cc1CN1CCCCC1 was read as NS1 function inh 0.3%.
`COC(=O)c1sccc1NC(=O)Nc1ccccc1F` gave LmPK inh 14.1µM*, RE007 growth inh -22.0%, NS1 function inh -6.3% and TbPYK inhibitor inconclusive.
For COc1ccc(-c2c3c([nH]c(=S)c2C#N)CCC3)cc1 the results were LmPK inh 5.2%, RE007 growth inh 9.5%, NS1 function inh 24.4% and TbPYK inhibitor 12.6µM*.
For CCn1c(-c2cccn(Cc3ccc(Cl)cc3Cl)c2=O)n[nH]c1=S the results were LmPK inh 11.5%, RE007 growth inh 20.6%, NS1 function inh -6.9% and TbPYK inhibitor 5.62µM*.
Oc1cccc(/C=N/Nc2nn3cnnc3c3ccccc23)c1 was read as LmPK inh 14.1µM*, RE007 growth inh -8.6%, NS1 function inh -3.1% and TbPYK inhibitor 2.4%.
Screening Cc1ccc(C(=O)n2c(N)nc3ccccc32)cc1 returned LmPK inh 5.01µM*, RE007 growth inh 0.0%, NS1 function inh -6.1%, TbPYK inhibitor -25.0% and LmPK confirm 32.6µM*.
Screening Cc1ccc(Cn2nnc3c(=O)[nH]c(C4CCCN(C(=O)Nc5ccc(F)cc5F)C4)nc32)cc1 (stereo not drawn) returned LmPK inh 8.7%, RE007 growth inh 6.7%, NS1 function inh inconclusive, TbPYK inhibitor 0.2% and LmPK confirm 7.2%.
Cc1occc1C(=O)Nc1cc(C(C)(C)C)on1 was read as LmPK inh 12.6µM*, RE007 growth inh -26.2%, NS1 function inh 5.3% and TbPYK inhibitor inconclusive.
CC(=NNC(=S)N1CC2CCC(CC2)C1)c1nccs1 was read as RE007 growth inh 31.6µM* and TbPYK inhibitor inconclusive.
For CCN1/C(=C/C=C/c2oc3ccc4ccccc4c3[n+]2CC)Oc2ccc3ccccc3c21 the results were LmPK inh -16.5%, RE007 growth inh 12.6µM*, NS1 function inh -77.8% and TbPYK inhibitor -13.6%.
Screening O=C(O)NCC1CCCCC1 (tested in a mixture with another compound) returned NS1 function inh -5.2%.
For O=c1c2ccccc2sn1-c1ccccc1F the results were RE007 growth inh 35.5µM* and TbPYK inhibitor 7.08µM*.
`COc1ccc(/C(O)=C2/C(=O)C(=O)N(Cc3cccnc3)C2c2ccco2)cc1OC` (stereo not drawn) gave LmPK inh -0.3%, RE007 growth inh 3.6%, NS1 function inh -4.6%, TbPYK inhibitor 0.1% and LmPK confirm 3.7%.
N#Cc1c(-c2cccnc2)c2c([nH]c1=S)CCCC2 was read as LmPK inh 22.3%, RE007 growth inh 15.1%, NS1 function inh 11.1% and TbPYK inhibitor inconclusive.
Screening Cn1c(=O)n(-c2cccc(Cl)c2)c(=O)c2sc3ccccc3c21 returned TbPYK inhibitor -1.2%.
N#Cc1c(N)n(-c2ccccc2)c(=O)c2cc([N+](=O)[O-])ccc12 was read as LmPK inh 1.3%, RE007 growth inh 5.4%, NS1 function inh 0.8% and TbPYK inhibitor 2.9%.
Screening S=c1[nH]nc(-c2ccc(Cl)cc2Cl)n1Cc1ccccc1 returned LmPK inh inconclusive, RE007 growth inh inconclusive, NS1 function inh 11.2% and TbPYK inhibitor -26.5%.
Cc1ccc(NC(=O)CN2C(=O)COc3ccc(S(=O)(=O)NC4CCCC4)cc32)cc1Cl was read as TbPYK inhibitor -6.7%.
For Oc1cc2c(cc1O)[C@H]1c3ccccc3CN[C@@H]1CC2 the results were LmPK inh 4.47µM*.
Screening Cc1ccccc1-n1sc2cc(F)ccc2c1=O returned LmPK inh 20.7%, RE007 growth inh -92.3% and TbPYK inhibitor 8.91µM*.
`CC(=O)Nc1ccc2c(c1)[nH]c(=O)c1ccccc12` gave RE007 growth inh 12.5% and TbPYK inhibitor -6.8%.
`Cc1[nH]c(=S)c(C#N)c(-c2ccccc2)c1C(=O)Nc1ccccc1` gave LmPK inh 12.6%, RE007 growth inh 14.9%, NS1 function inh 0.0% and TbPYK inhibitor inconclusive.
`Cc1ccc(NS(=O)(=O)c2cc([N+](=O)[O-])ccc2NNC(=S)Nc2cc(C)ccc2C)c(C)c1` gave LmPK inh -17.8%, RE007 growth inh -6.7%, NS1 function inh 12.6µM* and TbPYK inhibitor -15.3%.
Screening Oc1ccc(/C=N/n2cc(-c3ccccc3)[nH]c2=S)cc1 returned LmPK inh -9.4%, RE007 growth inh 0.9% and TbPYK inhibitor inconclusive.
For CCN(CC)S(=O)(=O)c1ccc2nc(NC(=O)c3cccnc3)sc2c1 the results were TbPYK inhibitor 0.5%.
Screening CC(=O)Nc1ccc2c(=O)n(-c3ccccc3)sc2c1 returned RE007 growth inh 12.2% and TbPYK inhibitor 7.08µM*.

Assay outcomes: PubChem, National Center for Advancing Translational Sciences (NCATS)
